Measured values as given in PubChem BioAssay (NCI).
About 79,000 compounds went through this panel and 15% of them were active in at least one assay; those are over-represented in the sample as a whole. A number with no mark means an inactive call. Calls of active or inactive are those of the source. No stated cut-off is given here; in the data, active means growth inhibition above about 70%; inactive means the rest.

Columns and labels:
[1] = NCI Yeast Anticancer Drug Screen. Data for the rad50 strain (AID 155);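 further: 0% = growth of vehicle-only cultures of the same strain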; conditions: S. cerevisiae rad50 strain growth inhibition, stronger effect = higher value
Summary of the method: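 Genetically altered yeast (DNA repair pathway); compound treatment; growth inhibition vs vehicle ctrl.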

[2] = NCI Yeast Anticancer Drug Screen. Data for the mec2-1 strain (AID 157); conditions: S. cerevisiae mec2-1 strain, stronger effect = higher value
Summary of the method: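 Vehicle-treated cultures served as reference for growth inhibition of compound-exposed mec2-1 yeast.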

[3] = NCI Yeast Anticancer Drug Screen. Data for the sgs1 mgt1 strain (AID 161);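 further: 0% = growth of cultures given vehicle only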; conditions: S. cerevisiae sgs1 mgt1 strain, stronger effect = higher value
Summary of the method: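 Mutant yeast exposed to compound; growth scored against vehicle-only wells.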

[4] = NCI Yeast Anticancer Drug Screen. Data for the cln2 rad14 strain (AID 165);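 further: 0% = growth equal to vehicle treated cultures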; conditions: S. cerevisiae cln2 rad14 strain, stronger effect = higher value
Summary of the method: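 Each compound was tested on cln2 rad14 yeast. Inhibition of growth was calculated against vehicle-exposed controls.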

[5] = NCI Yeast Anticancer Drug Screen. Data for the bub3 strain (AID 167); conditions: S. cerevisiae bub3 mutant strain, stronger effect = higher value
Summary of the method: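 Yeast carrying a defined mutation is treated with each compound, and growth is compared with that of vehicle-exposed cells to give inhibition.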

[6] = NCI Yeast Anticancer Drug Screen. Data for the mlh1 rad18 strain (AID 175); conditions: S. cerevisiae mlh1 rad18 strain growth inhibition, stronger effect = higher value
Summary of the method: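 Vehicle-treated cultures served as the reference for growth inhibition in a yeast strain carrying DNA damage repair alterations exposed to each compound.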

[7] = at 5.0 µM (retest, dose inferred, filed as 0.5)
[8] = at 50.0 µM (retest, dose inferred, filed as 5.0)

SMILES	growth inhibition [1, 7] [%]	growth inhibition [1, 8]	growth inhibition ([1]; at 50.0 µM)	growth inhibition [2, 7] [%]	growth inhibition [2, 8]	growth inhibition ([2]; at 50.0 µM)	growth inhibition [3, 7]	growth inhibition [3, 8]	growth inhibition ([3]; at 50.0 µM)	growth inhibition [4, 7]	growth inhibition [4, 8]	growth inhibition ([4]; at 50.0 µM)	growth inhibition [5, 7] [%]	growth inhibition [5, 8]	growth inhibition ([5]; at 50.0 µM)	growth inhibition [6, 7]	growth inhibition [6, 8]	growth inhibition ([6]; at 50.0 µM)
O=C(NC(=O)C(F)(F)F)Nc1ccc(Cl)cc1	1	0%	-35.8%	-2	-8%	-1.15%	1%	1%	9.75%	4%	0%	57.1%	-1	-2%	18.9%	-1%	-1%	0.8%
C/C(=N\NC(=S)N1CCCC1)c1cnccn1	61	98% (active)	98.8% (active)	56	99% (active)	99% (active)	77% (active)	98% (active)	99.3% (active)	74% (active)	98% (active)	97.7% (active)	33	97% (active)	99% (active)	80% (active)	98% (active)	99.1% (active)
C[N+]1(C)C/C(=C\C=C\c2ccccc2)C(=O)/C(=C/C=C/c2ccccc2)C1	17	17%	93.2% (active)	9	9%	92.1% (active)	17%	17%	92.6% (active)	0%	0%	91.5% (active)	-2	-2%	93.9% (active)	9%	9%	92.5% (active)
COC(=O)/C=C/c1cccc[n+]1[O-]	3	-6%	44.6%	3	-4%	-2.85%	4%	-6%	0.55%	4%	-15%	54.8%	4	0%	-4.4%	-1%	-11%	17.8%
CC(C)(C)[Si](C)(C)OCC1OC(n2cc(I)c(N)nc2=O)C(O[Si](C)(C)C(C)(C)C)C1O[Si](C)(C)C(C)(C)C (configuration not stated)	48	97% (active)	27.1%	9	98% (active)	60.8%	85% (active)	98% (active)	36.1%	1%	51%	32.3%	9	99% (active)	38.4%	33%	94% (active)	86.7% (active)
COC(=O)C1=C(C)NC(C)=C([N+](=O)[O-])C1c1cccc(N=O)c1 (configuration not stated)	22	68%	74.2% (active)	16	98% (active)	72.1% (active)	27%	86% (active)	89.8% (active)	28%	45%	57.2%	26	93% (active)	90.2% (active)	33%	97% (active)	84.4% (active)
CC1=CC(=N/O)/C=CC/1=C(\C#N)c1ccccc1	-14	99% (active)	99.2% (active)	-11	99% (active)	99.4% (active)	-6%	99% (active)	99.4% (active)	-47%	99% (active)	99.3% (active)	-17	99% (active)	99.4% (active)	-20%	100% (active)	98.7% (active)
CSc1nc(COC(=O)NC(C)C)c(COC(=O)NC(C)C)n1-c1ccccc1	-12	11%	-17.1%	23	11%	4.2%	-19%	-6%	-6.15%	13%	4%	53.1%	8	22%	-12.7%	-1%	-6%	18.9%
C=C(Cl)C(=NC(C)(C)C)Nc1ccccc1Cl	21	42%	66.4%	14	35%	59.5%	16%	40%	63.1%	31%	33%	50.8%	14	32%	53.2%	27%	53%	85.8% (active)
